Reference: the supplement of paper PMC11732987, “Enantioselective OTUD7B fragment discovery through chemoproteomics screening and high-throughput optimisation” (Communications Chemistry, 2025)

Experiments:
Test in all cases: log2 ratio of Biotin-Ahx-Ub-VS probe labelling (fragment/DMSO); higher = less target engagement (more negative = stronger competition), active = hit call of the paper (q ≤ 0.05, log2 ratio ≤ -1)
Conditions in all cases: compound concentration: 200 uM; treatment time: 3 h
OTUD6B = target: T1, OTUD6B (UniProt Q8N6M0)
T1 sequence (whole entry): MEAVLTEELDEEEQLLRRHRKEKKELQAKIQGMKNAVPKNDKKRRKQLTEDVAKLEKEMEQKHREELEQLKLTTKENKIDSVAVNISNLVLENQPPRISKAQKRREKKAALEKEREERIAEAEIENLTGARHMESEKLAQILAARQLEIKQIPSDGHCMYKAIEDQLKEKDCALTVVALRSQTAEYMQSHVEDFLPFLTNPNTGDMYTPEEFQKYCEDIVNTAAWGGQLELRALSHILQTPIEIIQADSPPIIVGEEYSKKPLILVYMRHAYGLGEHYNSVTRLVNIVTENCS
Procedure, shortened: (§1)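 Each value is an average log2 ratio of fragment to vehicle, tested by unpaired t-test. The underlying Spectronaut label-free quantities were global-median-normalised, and only proteins with ≥2 unique peptides were included. Triplicate HEK293T lysate samples (495 µg) were exposed to fragment at 200 µM or vehicle for 3 h, then to Biotin-Ahx-Ub-VS at 0.5 µM final for 1 h, before NeutrAvidin enrichment of labelled DUBs, LysC and trypsin digestion, and diaPASEF LC-MS/MS.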

OTUD7B = target: T2, OTUD7B (UniProt Q6GQQ9)
T2 sequence (whole entry): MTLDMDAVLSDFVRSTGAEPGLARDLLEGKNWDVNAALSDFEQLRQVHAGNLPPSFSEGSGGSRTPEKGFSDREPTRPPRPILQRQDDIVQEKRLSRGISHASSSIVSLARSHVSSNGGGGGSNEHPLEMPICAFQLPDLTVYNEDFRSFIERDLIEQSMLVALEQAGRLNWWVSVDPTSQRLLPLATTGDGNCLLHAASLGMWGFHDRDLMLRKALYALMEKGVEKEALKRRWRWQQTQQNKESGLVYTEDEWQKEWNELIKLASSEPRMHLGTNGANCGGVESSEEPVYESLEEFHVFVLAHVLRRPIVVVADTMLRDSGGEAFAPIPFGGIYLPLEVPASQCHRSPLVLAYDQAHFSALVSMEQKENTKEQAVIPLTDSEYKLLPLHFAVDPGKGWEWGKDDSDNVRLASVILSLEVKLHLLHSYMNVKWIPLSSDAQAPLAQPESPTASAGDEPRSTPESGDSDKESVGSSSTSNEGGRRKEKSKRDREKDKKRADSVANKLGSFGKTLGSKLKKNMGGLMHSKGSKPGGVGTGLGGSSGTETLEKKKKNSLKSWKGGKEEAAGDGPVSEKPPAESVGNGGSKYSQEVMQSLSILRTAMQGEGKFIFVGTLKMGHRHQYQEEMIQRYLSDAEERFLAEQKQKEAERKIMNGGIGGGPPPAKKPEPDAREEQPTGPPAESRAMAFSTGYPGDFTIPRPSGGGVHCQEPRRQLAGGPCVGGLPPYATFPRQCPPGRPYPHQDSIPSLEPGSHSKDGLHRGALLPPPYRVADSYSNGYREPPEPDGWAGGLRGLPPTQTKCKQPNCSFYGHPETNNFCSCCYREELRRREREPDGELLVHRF
Procedure, shortened: as §1

PRPF8 = PRPF8 (UniProt Q6P2Q9)
Procedure, shortened: as §1

PSMD7 = target: T3, PSMD7 (UniProt P51665)
T3 sequence (whole entry): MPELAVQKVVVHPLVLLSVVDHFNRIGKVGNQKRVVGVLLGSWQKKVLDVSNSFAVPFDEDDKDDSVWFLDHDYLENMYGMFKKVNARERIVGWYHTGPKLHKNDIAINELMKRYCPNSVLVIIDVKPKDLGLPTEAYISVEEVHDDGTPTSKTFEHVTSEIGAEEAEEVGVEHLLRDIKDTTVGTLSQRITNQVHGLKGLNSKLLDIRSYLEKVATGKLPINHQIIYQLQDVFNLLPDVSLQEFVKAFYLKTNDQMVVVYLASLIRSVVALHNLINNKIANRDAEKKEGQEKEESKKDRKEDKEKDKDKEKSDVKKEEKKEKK
Procedure, shortened: as §1

UCHL1 = UCHL1 (UniProt P09936)
Sequence of UCHL1 (P09936 whole entry, looked up): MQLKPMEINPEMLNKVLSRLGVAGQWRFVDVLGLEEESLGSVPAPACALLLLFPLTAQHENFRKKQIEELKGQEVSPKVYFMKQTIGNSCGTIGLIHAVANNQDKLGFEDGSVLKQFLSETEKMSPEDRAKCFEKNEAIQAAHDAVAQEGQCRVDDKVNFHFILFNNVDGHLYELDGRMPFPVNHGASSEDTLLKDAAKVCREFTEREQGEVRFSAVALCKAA
Procedure, shortened: as §1

UCHL3 = target: T4, UCHL3 (UniProt P15374)
T4 sequence (whole entry): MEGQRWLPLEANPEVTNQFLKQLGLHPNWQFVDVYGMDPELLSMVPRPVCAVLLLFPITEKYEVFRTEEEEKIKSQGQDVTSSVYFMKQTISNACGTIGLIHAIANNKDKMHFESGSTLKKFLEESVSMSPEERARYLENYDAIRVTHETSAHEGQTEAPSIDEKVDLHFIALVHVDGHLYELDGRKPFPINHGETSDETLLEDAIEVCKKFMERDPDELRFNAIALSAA
Procedure, shortened: as §1

UCHL5 = target: T5, UCHL5 (UniProt Q9Y5K5)
T5 sequence (whole entry): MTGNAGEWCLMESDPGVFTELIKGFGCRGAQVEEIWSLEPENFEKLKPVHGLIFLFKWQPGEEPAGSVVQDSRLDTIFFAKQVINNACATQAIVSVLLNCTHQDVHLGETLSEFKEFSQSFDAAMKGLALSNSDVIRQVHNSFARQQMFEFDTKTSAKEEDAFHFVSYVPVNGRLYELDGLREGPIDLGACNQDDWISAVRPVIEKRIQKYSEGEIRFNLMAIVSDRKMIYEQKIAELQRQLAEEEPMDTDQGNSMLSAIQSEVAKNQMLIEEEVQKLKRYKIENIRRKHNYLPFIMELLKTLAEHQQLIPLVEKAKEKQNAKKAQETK
Procedure, shortened: as §1

USP10 = USP10 (UniProt Q14694)
Sequence of USP10 (Q14694 whole entry): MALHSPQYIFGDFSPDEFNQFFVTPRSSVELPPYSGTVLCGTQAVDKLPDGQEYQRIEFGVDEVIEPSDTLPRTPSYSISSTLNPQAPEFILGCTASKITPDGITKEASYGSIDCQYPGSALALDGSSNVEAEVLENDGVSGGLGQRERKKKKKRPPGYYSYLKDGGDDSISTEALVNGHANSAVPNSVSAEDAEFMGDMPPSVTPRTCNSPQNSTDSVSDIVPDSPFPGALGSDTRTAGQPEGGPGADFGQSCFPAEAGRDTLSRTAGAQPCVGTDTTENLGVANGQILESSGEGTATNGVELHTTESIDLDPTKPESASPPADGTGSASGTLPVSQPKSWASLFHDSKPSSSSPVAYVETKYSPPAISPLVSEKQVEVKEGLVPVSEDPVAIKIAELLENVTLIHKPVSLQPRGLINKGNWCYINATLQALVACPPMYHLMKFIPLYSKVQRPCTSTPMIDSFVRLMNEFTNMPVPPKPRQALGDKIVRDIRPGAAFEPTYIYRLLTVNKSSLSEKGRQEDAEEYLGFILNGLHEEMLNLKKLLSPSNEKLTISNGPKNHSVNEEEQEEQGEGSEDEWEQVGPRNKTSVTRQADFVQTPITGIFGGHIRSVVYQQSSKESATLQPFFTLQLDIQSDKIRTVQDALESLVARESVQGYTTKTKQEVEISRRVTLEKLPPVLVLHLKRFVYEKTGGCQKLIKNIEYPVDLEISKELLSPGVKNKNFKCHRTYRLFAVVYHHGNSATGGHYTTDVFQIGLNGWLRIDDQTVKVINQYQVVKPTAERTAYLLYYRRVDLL
Procedure, shortened: as §1

USP15 = target: T6, USP15 (UniProt Q9Y4E8)
T6 sequence (whole entry): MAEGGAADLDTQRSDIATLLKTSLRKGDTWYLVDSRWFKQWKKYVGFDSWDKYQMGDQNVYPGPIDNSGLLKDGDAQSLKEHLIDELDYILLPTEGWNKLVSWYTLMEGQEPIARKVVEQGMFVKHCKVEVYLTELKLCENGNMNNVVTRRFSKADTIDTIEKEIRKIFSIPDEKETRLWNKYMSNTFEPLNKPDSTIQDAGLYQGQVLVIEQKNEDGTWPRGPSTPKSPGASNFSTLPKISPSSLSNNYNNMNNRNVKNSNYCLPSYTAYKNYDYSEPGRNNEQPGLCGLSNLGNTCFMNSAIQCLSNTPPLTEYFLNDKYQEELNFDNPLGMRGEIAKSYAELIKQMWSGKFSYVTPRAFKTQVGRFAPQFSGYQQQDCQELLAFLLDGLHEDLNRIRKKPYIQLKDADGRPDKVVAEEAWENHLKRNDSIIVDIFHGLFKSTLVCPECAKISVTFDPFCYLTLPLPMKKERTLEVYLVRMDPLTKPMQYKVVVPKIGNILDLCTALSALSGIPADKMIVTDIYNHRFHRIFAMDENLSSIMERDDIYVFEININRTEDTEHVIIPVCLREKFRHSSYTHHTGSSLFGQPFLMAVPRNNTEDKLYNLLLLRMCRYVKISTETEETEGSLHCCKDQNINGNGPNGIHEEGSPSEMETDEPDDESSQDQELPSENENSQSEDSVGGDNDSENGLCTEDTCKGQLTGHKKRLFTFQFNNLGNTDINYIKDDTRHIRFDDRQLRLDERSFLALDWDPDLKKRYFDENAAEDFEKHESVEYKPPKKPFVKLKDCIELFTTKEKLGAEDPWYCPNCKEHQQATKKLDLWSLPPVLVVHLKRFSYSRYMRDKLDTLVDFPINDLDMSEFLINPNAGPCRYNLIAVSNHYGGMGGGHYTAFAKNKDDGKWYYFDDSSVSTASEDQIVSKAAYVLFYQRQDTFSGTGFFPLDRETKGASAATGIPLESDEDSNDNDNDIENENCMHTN
Procedure, shortened: as §1

USP16 = USP16 (UniProt Q9Y5T5)
Sequence of USP16 (Q9Y5T5 whole entry, looked up): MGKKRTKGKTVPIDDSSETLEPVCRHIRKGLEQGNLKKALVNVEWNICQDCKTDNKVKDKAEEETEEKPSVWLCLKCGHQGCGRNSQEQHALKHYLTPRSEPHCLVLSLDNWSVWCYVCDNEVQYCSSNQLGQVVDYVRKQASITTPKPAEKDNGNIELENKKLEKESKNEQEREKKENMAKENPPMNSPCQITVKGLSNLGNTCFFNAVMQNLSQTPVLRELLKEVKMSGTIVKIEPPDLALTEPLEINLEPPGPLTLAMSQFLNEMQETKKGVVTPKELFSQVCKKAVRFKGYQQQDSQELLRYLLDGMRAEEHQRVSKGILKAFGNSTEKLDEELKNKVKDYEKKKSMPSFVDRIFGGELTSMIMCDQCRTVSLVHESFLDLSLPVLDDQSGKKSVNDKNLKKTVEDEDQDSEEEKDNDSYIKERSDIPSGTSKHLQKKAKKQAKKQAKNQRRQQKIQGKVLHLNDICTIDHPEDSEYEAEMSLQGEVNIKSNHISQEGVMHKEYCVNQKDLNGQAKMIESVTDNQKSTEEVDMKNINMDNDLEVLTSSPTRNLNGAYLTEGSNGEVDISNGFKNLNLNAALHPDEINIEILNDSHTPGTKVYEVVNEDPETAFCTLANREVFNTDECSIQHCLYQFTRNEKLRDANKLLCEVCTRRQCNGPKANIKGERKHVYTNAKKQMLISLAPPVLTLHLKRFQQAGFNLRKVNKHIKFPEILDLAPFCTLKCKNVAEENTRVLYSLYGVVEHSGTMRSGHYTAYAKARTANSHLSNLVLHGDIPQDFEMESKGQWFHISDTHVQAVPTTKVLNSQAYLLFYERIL
Procedure, shortened: as §1

Measured: log2 ratio of Biotin-Ahx-Ub-VS probe labelling

Cl.Cn1ncc2c1CCCC2NC(=O)CCl (stereo not given)
inactive: OTUD6B -0.272 | PRPF8 0.261 | PSMD7 0.0323 | UCHL3 0.241 | UCHL5 -0.145 | USP10 -0.078 | USP15 -0.335 | USP16 -0.096
active: OTUD7B -2.04 | UCHL1 -1.71
